About 83,000 compounds went through this panel and 20% of them were active in at least one assay; those are over-represented in the sample as a whole.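 96-well plates, one dose, 48 hours. Percent growth reported; active if below 10.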 Unmarked numbers belong to inactive results. Activity calls are given as the source filed them.

In this experiment the test system is CCRF-CEM leukemia. Kind of experiment: NCI-60 one-dose screen, 48 h (100 = growth as untreated, 0 = no growth, -100 = all killed). Conditions: 10 µM unless noted.
Consider `CCNC(=O)CCCCC(=O)c1c(C)[nH]c(/C=C2\N=C(c3ccc[nH]3)C=C2OC)c1C`, for which the growth is 42.2%. With `CC(=O)OCC1OC(OCC2OC(OC(C)=O)C(OC(C)=O)C(OC(C)=O)C2OC(C)=O)C(OC(C)=O)C(OC(C)=O)C1OC(C)=O` (stereo not drawn), the growth is 99.6%. The same measure for `Clc1ccc([I+]c2ccc(Cl)cc2Cl)c(Cl)c1`: -1.96% (active).

As to `CCC(=O)Oc1cc(/C=C/C(=O)O[C@H]2C[C@H]3CN4CCc5c([nH]c6cc(OC)ccc56)[C@@H]4C[C@@H]3[C@@H](C(=O)OC)[C@@H]2OC)ccc1OC`, the growth is 38.1%. Turning to `COC1=CC(c2ccc[nH]2)=N/C1=C\c1[nH]c(C)c(C(=O)CCCCC(=O)NCc2ccccc2)c1C`, the growth is 39.2%. For `COc1ccc(-c2nnc(COc3ccc(NS(=O)(=O)c4ccc(OC)cc4)cc3F)o2)cc1`, the growth is 43.1%.

`CN1CCN(c2ccc3cc(-c4nc5ccccc5[nH]4)c(=O)oc3c2)CC1`: the growth was 73.6%. To `CCC1=C[C@@H]2CN(C1)Cc1c([nH]c3ccccc13)[C@@](C(=O)OC)(c1cc3c(cc1OC)N(C=O)[C@H]1[C@@](O)(C(=O)OC)[C@H](OC(C)=O)[C@]4(CC)[C@@H]5C[C@@H]5CN5CC[C@]31[C@@H]54)C2` belongs 8.71% (active); to `O=S(=O)(c1ccccc1)n1ccc(-c2ccc3c(c2)CCO3)n1`, 76.7%; to `COC1=CC(c2ccc[nH]2)=N/C1=C\c1[nH]c(C)c(CCCn2cc(CCCCCCCCC[C@@H]3Cc4cc(O)ccc4C4CC[C@]5(C)[C@@H](O)CC[C@H]5C43)nn2)c1C` (stereo partly drawn), 28.1%.

For the compound `CCn1cc(C(=O)O)c(=O)c2cc(F)c(N3CCN(S(=O)(=O)c4ccc(OC)c(OC)c4)CC3)cc21`, the growth was 99.7%.

With `COc1cc2nc(SCc3cc(OC)c(OC)c(OC)c3)n(Cc3ccccc3)c(=O)c2cc1OC`, the growth is 23%. On to `O=[N+]([O-])c1cc(S(=O)(=O)OCC2CO2)ccc1Cl` (stereo not drawn), for which the growth is 76.7%. To `Nc1c(C(=O)Nc2ccccc2)sc2nc3c(cc12)CCC3` belongs 89.7%.

As for `COc1ccc([N+](=O)[O-])c(/C=C/C(=O)c2ccccn2)c1`, the growth was 49.6%. To `CC(C(=O)n1cc(-c2ccccc2)c(-c2ccccc2)c1)c1ccccc1` (stereo not drawn) belongs 103%; to `CCNCc1ccncc1`, 95%. To `NCCSC(c1ccccc1)(c1ccccc1)c1ccccc1` belongs 2.43% (active); to `O=C(O)c1ccc(-n2c(=O)c3ccccc3c3ccccc3c2=O)cc1`, 104%; to `COc1cc(/C=C2\C=C(c3ccc(F)cc3)N(Cc3ccccc3)C2=O)cc(OC)c1OC`, 62%.

For `COc1ccc(/C=C2\C(=O)N(C(=O)c3csc(NC(C)=O)n3)N=C2C)cc1`, the growth was 99%. As for `COc1cccc(NC(=O)Cn2cc3c(=O)oc4ccccc4c3n2)c1`, the growth is 102%.

Consider `CNC(C)=O`, for which the growth is 103%. Turning to `C=C1C(=O)O[C@H]2[C@H](O)[C@@H](C)CCC/C(C)=C/CC[C@@]3(C)O[C@@H]3C[C@@H]12`, the growth is 79.5%.

For the compound `CC(=O)Nc1ccc(S(=O)(=O)NC(CCC(=O)Nc2ccc(Cl)cc2)C(=O)O)cc1` (stereo not drawn), the growth is 88%. To `Cn1c(C(N)=O)cc2c1-c1nc(NC3CCCCC3)ncc1CCC2` belongs 93.9%. Regarding `Cc1nc2sccn2c1-c1csc(Nc2ccccc2Cl)n1`, the growth is 48.6%. The same measure for `Cc1ccc(Cn2c(-c3cccs3)nc3ccccc32)cc1`: 90.3%; for `COC1=CC(c2ccc[nH]2)=N/C1=C\c1[nH]c(C)c(C(=O)CCCCC(=O)Nc2ccccc2)c1C`: 58.9%; for `COc1ccc(-c2cn[nH]c2-c2cc(OC)c3c(c2)OCCO3)cc1`: 17.4%. For `COc1ccc(/C=C/c2nc(N3CCOCC3)c3cc(F)c(F)cc3n2)cc1OC`, the growth is 35.8%. The same measure for `O=c1oc2cc(OS(=O)(=O)c3ccc(F)cc3)ccc2c2c1CCCCC2`: 36%; for `CCn1cc(C(=O)O)c(=O)c2cc(F)c(N3CCN(S(=O)(=O)c4ccc(Cl)cc4Cl)CC3)cc21`: 2.78% (active); for `O=C(CN1CCN(c2cc3c(cc2F)c(=O)c(C(=O)O)cn3C2CC2)CC1)Nc1ccc(C(=O)/C=C/c2ccccc2)cc1`: 15.2%. The same measure for `O=C(CC(O)c1ccncc1)c1ccccc1` (stereo not drawn): 99.9%; for `CCn1cc(C(=O)O)c(=O)c2cc(F)c(N3CCN(S(=O)(=O)c4cccc5ccccc45)CC3)cc21`: 12.1%.

With `CCN(CC)CCCC(C)N=c1cc(Nc2cc(=NC(C)CCCN(CC)CC)c3cc(OC)ccc3o2)oc2ccc(OC)cc12` (stereo not drawn), the growth is -41.7% (active). As to `NC(=S)NN=C1CCCCC1`, the growth was 39.6%.

The values above are taken from PubChem BioAssay (NCI).
